Experimental findings from paper PMC7862700, “An all-to-all approach to the identification of sequence-specific readers for epigenetic DNA modifications on cytosine” are described below.

Assay in all cases: DAPPL (digital affinity profiling via proximity ligation, sequencing); 10 mM Tris-HCl pH 7.5, 50 mM NaCl, 1 mM DTT, 4% glycerol, room temperature, 30 min; GST-TFs on glutathione beads, 16-mer random dsDNA library, 0.1% formaldehyde crosslink after washing; high values mean tight binding
Test [1] has as its target T1, FLI1 (Homo sapiens, UniProt Q01543 1-452).
T1 sequence: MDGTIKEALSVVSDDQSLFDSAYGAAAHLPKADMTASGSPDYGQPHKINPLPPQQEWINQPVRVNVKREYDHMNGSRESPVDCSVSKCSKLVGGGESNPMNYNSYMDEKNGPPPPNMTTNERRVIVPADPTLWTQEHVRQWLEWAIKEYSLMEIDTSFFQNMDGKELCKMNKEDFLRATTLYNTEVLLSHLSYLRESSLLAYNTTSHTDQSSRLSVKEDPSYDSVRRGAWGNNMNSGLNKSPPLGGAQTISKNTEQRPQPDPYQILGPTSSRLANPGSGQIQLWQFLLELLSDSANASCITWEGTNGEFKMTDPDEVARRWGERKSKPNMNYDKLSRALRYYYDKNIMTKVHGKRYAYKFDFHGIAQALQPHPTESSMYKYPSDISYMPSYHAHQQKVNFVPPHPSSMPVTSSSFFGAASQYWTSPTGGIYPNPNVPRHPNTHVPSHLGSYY
The following applies: protein: recombinant; tags: N-terminal GST; dsDNA, one strand shown. The gist of the method: (§1)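 Sequencing on an Illumina NextSeq500 followed washing, crosslinking with 0.1% formaldehyde, proximity ligation (BsaI/T4 ligase, 1 h, 37 °C) and PCR amplification of pools that had been incubated for 30 min at room temperature with 200 nmole of a random double-stranded 16-mer DNA library in Tris/NaCl/DTT/glycerol buffer. Each pool held DNA-barcoded human transcription factors, expressed in yeast as GST fusions and captured on glutathione beads, plus a tag-only sample. Binding signal is a hexamer's read frequency for a factor divided by its frequency in the tag-only sample.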

The target in test [2] is T2, ELK1 (Homo sapiens, UniProt P19419 1-428).
T2 sequence: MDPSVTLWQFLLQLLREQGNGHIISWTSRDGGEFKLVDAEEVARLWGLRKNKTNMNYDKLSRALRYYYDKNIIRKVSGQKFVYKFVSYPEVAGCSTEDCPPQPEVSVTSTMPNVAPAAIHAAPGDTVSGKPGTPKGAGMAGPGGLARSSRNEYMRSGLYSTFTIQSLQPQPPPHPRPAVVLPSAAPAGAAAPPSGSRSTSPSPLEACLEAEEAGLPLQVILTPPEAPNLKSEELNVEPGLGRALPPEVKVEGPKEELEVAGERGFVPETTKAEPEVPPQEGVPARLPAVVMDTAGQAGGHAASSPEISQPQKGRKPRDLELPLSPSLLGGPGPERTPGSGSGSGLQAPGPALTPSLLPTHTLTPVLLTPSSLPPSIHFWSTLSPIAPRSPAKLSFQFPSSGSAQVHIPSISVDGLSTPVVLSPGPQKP
The following applies: protein: recombinant; tags: N-terminal GST; dsDNA, one strand shown. The gist of the method: as §1

Test [3] addresses T3, GABPA (Homo sapiens, UniProt Q06546 1-454).
T3 sequence: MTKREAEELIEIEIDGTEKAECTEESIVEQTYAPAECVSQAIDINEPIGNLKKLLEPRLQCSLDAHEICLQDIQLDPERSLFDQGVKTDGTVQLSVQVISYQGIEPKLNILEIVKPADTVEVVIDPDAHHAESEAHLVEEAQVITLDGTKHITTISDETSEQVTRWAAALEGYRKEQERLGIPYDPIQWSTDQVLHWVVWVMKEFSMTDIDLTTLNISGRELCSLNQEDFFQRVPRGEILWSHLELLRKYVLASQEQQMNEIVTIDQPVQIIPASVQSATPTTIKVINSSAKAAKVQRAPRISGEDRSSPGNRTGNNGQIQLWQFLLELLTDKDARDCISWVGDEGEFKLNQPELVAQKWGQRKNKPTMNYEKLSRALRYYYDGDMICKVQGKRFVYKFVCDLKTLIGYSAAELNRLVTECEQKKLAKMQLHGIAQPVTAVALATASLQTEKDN
The following applies: protein: recombinant; tags: N-terminal GST; dsDNA, one strand shown. The gist of the method: as §1

In test [4] the target is T4, ERG (Homo sapiens, UniProt P11308 1-479).
T4 sequence: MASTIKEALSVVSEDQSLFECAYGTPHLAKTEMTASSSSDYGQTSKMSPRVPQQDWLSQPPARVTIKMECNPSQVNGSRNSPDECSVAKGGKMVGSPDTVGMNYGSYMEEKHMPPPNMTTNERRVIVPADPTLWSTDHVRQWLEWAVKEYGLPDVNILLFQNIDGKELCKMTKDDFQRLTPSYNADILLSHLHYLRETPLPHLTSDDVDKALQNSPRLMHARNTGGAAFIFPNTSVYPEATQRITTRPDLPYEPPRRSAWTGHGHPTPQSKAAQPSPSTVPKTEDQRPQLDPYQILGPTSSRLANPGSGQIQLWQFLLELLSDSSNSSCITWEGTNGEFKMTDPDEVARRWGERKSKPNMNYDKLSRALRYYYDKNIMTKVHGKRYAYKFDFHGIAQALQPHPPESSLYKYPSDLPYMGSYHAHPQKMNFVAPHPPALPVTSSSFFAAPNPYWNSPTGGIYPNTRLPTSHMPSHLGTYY
The following applies: protein: recombinant; tags: N-terminal GST; dsDNA, one strand shown. The gist of the method: as §1

Test [5] has as its target ELF1 (Homo sapiens, UniProt P32519 1-619). The following applies: protein: recombinant; tags: N-terminal GST; dsDNA, one strand shown. A digest of the protocol: as §1
Test [6] addresses T5, EHF (Homo sapiens, UniProt Q9NZC4 1-300).
T5 sequence: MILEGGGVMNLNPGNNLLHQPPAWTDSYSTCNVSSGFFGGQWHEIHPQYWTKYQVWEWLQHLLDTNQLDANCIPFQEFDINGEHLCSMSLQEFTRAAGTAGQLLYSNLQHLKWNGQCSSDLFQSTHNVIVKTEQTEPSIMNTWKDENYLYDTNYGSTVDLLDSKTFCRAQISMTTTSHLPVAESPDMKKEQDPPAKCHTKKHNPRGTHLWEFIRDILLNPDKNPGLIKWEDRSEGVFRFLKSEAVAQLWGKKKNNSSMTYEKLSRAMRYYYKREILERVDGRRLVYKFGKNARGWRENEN
The following applies: protein: recombinant; tags: N-terminal GST; dsDNA, one strand shown. A digest of the protocol:
as §1

The target in test [7] is SPI1 (Homo sapiens, UniProt P17947 1-270). The following applies: protein: recombinant; tags: N-terminal GST; dsDNA, one strand shown. A digest of the protocol: as §1
In test [8] the target is SPIB (Homo sapiens, UniProt Q01892 1-262). The following applies: protein: recombinant; tags: N-terminal GST; dsDNA, one strand shown. The gist of the method:
as §1

Test [9] concerns the target T6, ELK3 (Homo sapiens, UniProt P41970 1-407).
T6 sequence: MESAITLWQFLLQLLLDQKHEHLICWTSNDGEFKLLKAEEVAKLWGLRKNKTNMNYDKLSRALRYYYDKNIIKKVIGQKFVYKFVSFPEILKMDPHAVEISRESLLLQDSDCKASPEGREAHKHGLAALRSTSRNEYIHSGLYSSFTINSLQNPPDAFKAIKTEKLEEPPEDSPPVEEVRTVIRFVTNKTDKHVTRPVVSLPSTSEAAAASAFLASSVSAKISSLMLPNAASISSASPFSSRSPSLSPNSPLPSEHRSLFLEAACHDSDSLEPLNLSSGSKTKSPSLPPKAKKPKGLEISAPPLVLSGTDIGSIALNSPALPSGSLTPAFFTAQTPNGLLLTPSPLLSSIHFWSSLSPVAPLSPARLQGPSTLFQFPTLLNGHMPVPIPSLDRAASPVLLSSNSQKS
The following applies: protein: recombinant; tags: N-terminal GST; dsDNA, one strand shown. The gist of the method: as §1

Test [10] deals with T7, FEV (Homo sapiens, UniProt Q99581 1-238).
T7 sequence: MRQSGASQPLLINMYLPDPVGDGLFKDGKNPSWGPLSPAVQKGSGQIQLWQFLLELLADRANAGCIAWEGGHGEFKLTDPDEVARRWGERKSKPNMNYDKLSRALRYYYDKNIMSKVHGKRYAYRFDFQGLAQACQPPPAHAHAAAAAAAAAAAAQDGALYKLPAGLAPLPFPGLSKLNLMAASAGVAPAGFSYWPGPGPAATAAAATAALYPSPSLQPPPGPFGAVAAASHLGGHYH
The following applies: protein: recombinant; tags: N-terminal GST; dsDNA, one strand shown. The gist of the method:
as §1

Test [11] deals with ETV5 (Homo sapiens, UniProt P41161 1-510). The following applies: protein: recombinant; tags: N-terminal GST; dsDNA, one strand shown. The gist of the method: as §1
ETV5, sequence (P41161 whole entry): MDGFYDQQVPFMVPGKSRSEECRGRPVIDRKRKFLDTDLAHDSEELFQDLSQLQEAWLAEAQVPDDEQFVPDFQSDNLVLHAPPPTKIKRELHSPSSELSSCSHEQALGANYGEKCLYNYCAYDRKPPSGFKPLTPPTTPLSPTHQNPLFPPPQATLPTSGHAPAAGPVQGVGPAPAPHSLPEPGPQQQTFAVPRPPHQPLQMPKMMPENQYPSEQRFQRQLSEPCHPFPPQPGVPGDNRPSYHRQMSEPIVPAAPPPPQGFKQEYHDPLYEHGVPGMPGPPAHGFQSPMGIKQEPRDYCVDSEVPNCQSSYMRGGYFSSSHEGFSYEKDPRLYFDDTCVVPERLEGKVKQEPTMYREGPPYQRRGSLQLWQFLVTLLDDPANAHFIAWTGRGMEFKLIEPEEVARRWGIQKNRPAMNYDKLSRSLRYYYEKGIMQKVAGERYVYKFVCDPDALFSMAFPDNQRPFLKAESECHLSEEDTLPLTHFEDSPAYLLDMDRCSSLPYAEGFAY
Test [12] concerns the target HSF1 (Homo sapiens, UniProt Q00613 1-529). The following applies: protein: recombinant; tags: N-terminal GST; chain copies: 3; dsDNA, one strand shown. A digest of the protocol:
as §1

Test [13] deals with T8, SPIC (Homo sapiens, UniProt Q8N5J4 1-248).
T8 sequence: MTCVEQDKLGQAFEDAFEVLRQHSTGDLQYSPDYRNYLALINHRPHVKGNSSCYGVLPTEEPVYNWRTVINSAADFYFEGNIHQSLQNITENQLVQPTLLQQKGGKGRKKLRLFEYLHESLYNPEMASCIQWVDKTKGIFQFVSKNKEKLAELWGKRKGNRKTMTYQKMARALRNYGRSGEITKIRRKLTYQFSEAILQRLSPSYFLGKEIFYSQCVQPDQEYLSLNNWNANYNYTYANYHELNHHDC
The following applies: protein: recombinant; tags: N-terminal GST; dsDNA, one strand shown. The gist of the method: as §1

The target in test [14] is ELF4 (Homo sapiens, UniProt Q99607 1-663). The following applies: protein: recombinant; tags: N-terminal GST; dsDNA, one strand shown. A digest of the protocol: as §1
ELF4, sequence (Q99607 whole entry): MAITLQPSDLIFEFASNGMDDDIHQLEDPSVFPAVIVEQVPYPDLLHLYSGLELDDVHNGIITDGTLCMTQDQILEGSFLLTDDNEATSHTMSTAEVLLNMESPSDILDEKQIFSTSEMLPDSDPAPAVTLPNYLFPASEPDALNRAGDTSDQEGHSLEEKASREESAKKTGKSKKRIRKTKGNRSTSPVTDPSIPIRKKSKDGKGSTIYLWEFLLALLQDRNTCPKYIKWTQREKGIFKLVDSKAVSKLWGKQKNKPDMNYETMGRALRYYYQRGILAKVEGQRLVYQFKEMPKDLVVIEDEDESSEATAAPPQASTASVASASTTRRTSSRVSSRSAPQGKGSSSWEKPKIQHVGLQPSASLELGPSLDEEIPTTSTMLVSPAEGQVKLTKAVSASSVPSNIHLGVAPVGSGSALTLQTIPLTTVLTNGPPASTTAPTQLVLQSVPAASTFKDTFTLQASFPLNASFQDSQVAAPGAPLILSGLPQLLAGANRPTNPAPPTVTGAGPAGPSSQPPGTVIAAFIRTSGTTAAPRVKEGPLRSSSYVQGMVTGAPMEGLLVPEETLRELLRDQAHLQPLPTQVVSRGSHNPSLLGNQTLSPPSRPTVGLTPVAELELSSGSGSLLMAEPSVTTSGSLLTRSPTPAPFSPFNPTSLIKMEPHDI
Test [15] addresses T9, ELK4 (Homo sapiens, UniProt P28324-2 1-405).
T9 sequence: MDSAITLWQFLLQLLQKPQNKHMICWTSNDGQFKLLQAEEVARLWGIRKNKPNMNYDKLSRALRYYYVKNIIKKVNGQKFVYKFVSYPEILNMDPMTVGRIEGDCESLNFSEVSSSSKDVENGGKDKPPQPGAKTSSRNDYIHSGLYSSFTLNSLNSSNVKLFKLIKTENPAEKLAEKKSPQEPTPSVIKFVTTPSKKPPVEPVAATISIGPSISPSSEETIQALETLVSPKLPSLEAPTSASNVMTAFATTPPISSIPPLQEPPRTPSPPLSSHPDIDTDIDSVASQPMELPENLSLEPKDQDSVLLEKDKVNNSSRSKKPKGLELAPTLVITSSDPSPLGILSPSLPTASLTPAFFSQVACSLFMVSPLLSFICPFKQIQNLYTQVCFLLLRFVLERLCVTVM
The following applies: protein: recombinant; tags: N-terminal GST; dsDNA, one strand shown. The gist of the method:
as §1

In test [16] the target is T10, ETV2 (Homo sapiens, UniProt O00321 1-342).
T10 sequence: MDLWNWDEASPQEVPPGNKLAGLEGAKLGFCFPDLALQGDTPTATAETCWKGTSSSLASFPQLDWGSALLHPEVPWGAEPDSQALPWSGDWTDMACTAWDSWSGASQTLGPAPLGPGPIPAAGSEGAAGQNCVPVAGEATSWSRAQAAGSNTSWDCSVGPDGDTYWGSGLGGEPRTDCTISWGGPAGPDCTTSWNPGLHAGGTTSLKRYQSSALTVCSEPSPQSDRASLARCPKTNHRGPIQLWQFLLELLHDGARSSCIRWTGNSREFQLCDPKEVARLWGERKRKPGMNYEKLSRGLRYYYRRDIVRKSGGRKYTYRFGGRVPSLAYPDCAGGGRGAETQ
The following applies: protein: recombinant; tags: N-terminal GST; dsDNA, one strand shown. The gist of the method: as §1

The target of test [17] is T11, ELF3 (Homo sapiens, UniProt P78545 1-371).
T11 sequence: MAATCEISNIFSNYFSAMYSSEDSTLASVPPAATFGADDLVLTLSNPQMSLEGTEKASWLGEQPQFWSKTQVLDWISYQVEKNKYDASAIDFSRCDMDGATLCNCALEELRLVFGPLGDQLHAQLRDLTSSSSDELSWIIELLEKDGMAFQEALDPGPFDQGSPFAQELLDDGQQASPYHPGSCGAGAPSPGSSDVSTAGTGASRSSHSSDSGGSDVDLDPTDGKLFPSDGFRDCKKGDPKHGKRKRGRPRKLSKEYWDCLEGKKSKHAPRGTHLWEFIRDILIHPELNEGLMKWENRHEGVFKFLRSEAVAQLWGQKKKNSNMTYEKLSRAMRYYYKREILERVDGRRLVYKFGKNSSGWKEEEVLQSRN
The following applies: protein: recombinant; tags: N-terminal GST; dsDNA, one strand shown. A digest of the protocol:
as §1

The target in test [18] is ETV1 (Homo sapiens, UniProt P50549 1-477). The following applies: protein: recombinant; tags: N-terminal GST; dsDNA, one strand shown. The gist of the method:
as §1

SPIB, sequence (Q01892 whole entry): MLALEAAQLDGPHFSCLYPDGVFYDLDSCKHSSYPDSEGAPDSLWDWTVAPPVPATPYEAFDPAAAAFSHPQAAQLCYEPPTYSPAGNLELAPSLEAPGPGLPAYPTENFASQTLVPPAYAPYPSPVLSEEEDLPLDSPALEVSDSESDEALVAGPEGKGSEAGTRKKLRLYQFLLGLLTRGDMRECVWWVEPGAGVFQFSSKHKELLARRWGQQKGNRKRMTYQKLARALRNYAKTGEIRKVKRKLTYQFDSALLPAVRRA
ELF1, sequence (P32519 whole entry): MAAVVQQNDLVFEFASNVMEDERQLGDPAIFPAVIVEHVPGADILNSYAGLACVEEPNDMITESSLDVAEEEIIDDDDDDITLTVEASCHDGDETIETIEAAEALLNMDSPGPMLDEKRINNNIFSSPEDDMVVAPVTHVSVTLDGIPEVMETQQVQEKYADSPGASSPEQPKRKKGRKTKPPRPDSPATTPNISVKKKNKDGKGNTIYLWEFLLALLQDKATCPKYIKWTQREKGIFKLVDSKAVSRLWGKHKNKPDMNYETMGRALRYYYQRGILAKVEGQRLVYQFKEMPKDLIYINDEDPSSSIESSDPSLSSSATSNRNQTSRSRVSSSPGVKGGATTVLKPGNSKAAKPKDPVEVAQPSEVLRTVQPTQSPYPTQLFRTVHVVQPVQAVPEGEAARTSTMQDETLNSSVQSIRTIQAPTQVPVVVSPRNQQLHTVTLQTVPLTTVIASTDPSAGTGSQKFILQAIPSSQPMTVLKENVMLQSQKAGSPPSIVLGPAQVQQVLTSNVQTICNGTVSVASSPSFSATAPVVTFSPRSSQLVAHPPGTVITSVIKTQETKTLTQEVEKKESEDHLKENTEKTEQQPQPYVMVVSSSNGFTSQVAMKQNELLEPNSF
ETV1, sequence (P50549 whole entry): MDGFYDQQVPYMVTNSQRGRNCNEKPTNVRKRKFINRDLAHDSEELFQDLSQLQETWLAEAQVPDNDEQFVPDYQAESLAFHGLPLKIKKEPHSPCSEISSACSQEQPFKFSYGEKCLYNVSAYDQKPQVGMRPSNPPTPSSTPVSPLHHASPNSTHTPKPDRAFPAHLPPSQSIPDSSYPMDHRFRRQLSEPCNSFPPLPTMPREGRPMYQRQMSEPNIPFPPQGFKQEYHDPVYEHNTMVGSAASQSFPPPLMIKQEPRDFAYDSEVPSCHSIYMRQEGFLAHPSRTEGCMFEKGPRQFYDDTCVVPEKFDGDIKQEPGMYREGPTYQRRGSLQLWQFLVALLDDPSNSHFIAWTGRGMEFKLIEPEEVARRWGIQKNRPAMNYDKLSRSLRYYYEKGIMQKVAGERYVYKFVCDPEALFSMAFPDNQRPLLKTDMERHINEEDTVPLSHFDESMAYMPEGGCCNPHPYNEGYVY
HSF1, sequence (Q00613 whole entry): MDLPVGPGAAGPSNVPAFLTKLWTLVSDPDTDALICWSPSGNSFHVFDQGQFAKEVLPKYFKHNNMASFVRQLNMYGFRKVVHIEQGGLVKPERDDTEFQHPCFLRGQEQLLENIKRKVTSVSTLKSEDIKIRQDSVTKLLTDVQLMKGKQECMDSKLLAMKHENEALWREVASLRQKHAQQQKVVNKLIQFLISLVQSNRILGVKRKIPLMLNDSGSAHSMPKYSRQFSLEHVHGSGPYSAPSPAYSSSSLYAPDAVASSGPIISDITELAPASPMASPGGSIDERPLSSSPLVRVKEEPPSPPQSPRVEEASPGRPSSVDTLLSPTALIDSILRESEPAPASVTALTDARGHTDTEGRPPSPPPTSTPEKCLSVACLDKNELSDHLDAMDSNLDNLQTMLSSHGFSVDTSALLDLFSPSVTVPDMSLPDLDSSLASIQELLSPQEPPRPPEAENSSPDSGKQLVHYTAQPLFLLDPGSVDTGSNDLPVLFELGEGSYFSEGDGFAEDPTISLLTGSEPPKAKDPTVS

Turning to CAGGAA, the binding signal in test [1] is 1.63 fold enrichment (6-mer frequency, TF over GST control); in test [2] it was 1.57 fold enrichment (6-mer frequency, TF over GST control); in test [3], 1.5 fold enrichment (6-mer frequency, TF over GST control); in test [4], 1.83 fold enrichment (6-mer frequency, TF over GST control); in test [5], 1.48 fold enrichment (6-mer frequency, TF over GST control); in [6], 1.79 fold enrichment (6-mer frequency, TF over GST control). The binding signal in test [7] was 1.96 fold enrichment (6-mer frequency, TF over GST control); in [8], 1.69 fold enrichment (6-mer frequency, TF over GST control); in test [9], 1.57 fold enrichment (6-mer frequency, TF over GST control); in test [10], 1.51 fold enrichment (6-mer frequency, TF over GST control); in test [11], 1.79 fold enrichment (6-mer frequency, TF over GST control); in [12] it was 1.04 fold enrichment (6-mer frequency, TF over GST control). Moreover, the binding signal is 1.65 fold enrichment (6-mer frequency, TF over GST control) in test [13]; 1.52 fold enrichment (6-mer frequency, TF over GST control) in test [14]; 1.37 fold enrichment (6-mer frequency, TF over GST control) in test [15]; 1.6 fold enrichment (6-mer frequency, TF over GST control) in test [16]; 1.86 fold enrichment (6-mer frequency, TF over GST control) in test [17]; 1.74 fold enrichment (6-mer frequency, TF over GST control) in [18].
